Calls of active or inactive are those of the source.

Assay [1] concerns Plasmodium falciparum Sir2 (PF13_0152, Sir2A). Briefly: Plasmodium falciparum Sir2A binding compounds – biochemical, small-molecule microarray, 635 nm fluorescence, primary screen (AID 1098).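 Note: score merges spot fluorescence intensity with its signal-to-noise ratio.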 To be noted: fluorescence 635 nm, higher = more signal.
Assay [2] can be described thus: probe aDKK1 binding to arrayed compounds – biochemical, biotinylated probe, 635/667 nm fluorescence, primary screen (AID 1099).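 Note: score merges 667nm spot fluorescence with signal to noise across triplicate slides.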 The settings on record: small-molecule microarray, higher = more signal.
Assay [3] in a line: probe aCHRDL2 binding to arrayed compounds – biochemical, biotinylated probe, 635/667 nm fluorescence, primary screen (AID 1100). The settings on record: small-molecule microarray, higher = more signal.
A short description of assay [4]: change in splice reporter luminescence, either direction, cell-based, HEK293, spliceosome inhibition project, primary screen (AID 1101).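 Note: HEK293 cells carrying a splicing-competent luciferase reporter gene; test concentration not given here.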 To be noted: HEK293 splicing luciferase reporter, 24 h, higher = more signal, called active from +8 up or from −8 down.
Assay [5] has as its target Fibroblast growth factor 10 (Homo sapiens) (UniProt O15520). The assay can be described thus: compounds binding fibroblast growth factor 10 – biochemical, small-molecule microarray, 635 nm fluorescence, primary screen (AID 1102). The settings on record: FGF10 binding, fluorescence 635 nm, higher = more signal.
The subject of assay [6] is glycogen synthase kinase-3 (GSK3A per assay name; protocol says GSK3B). Briefly: compounds binding glycogen synthase kinase-3 – biochemical, small-molecule microarray, 635 nm fluorescence, GSK3A, primary screen (AID 1103). Note: the record names both GSK3A and GSK3B. To be noted: fluorescence 635 nm, higher = more signal.
Assay [7] addresses Epidermal growth factor receptor (Homo sapiens) (UniProt P00533). The assay can be described thus: compounds binding epidermal growth factor receptor – biochemical, small-molecule microarray, 635 nm fluorescence, primary screen (AID 1104).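 Note: score merges 667 nm emission intensity with spot signal to noise over triplicate slides.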 To be noted: EGFR binding, higher = more signal.
In assay [8] the target is Follistatin-related protein 3 (Homo sapiens) (UniProt O95633). Briefly: compounds binding follistatin-related protein 3 – biochemical, small-molecule microarray, 635 nm fluorescence, primary screen (AID 1105).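 Note: score merges emission near 667 nm and signal to noise per printed spot across three slides.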 To be noted: FSTL3 binding, higher = more signal.
The target of assay [9] is Dickkopf-related protein 1 (Homo sapiens) (UniProt O94907). The assay can be described thus: small molecules binding DKK1 protein – biochemical, small-molecule microarray, 635 nm fluorescence scan, primary screen (AID 1106).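 Note: score merges emission near 667 nm with signal to noise over three replicate slides.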 The settings on record: higher = more signal.
Assay [10] has as its system Inhibin beta A chain (activin A). The assay can be described thus: small molecules binding activin A – biochemical, small-molecule microarray, 635 nm fluorescence scan, primary screen (AID 1107).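 Note: mouse activin A protein probed at 4.33 µg/mL on printed slides; score merges bound-protein fluorescence near 667 nm with spot signal-to-noise.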 To be noted: INHBA, higher = more signal.
Assay [11] concerns Human papillomavirus type 1a protein E7 (residues 44-93). The assay can be described thus: small molecules binding HPV E7 44-93 – biochemical, small-molecule microarray, residues 44-93, 635 nm fluorescence, primary screen (AID 1108).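 Note: E7 fragment applied at 1 µg/mL in TBST for 1 h at 4 C; score combines spot fluorescence with its signal to noise ratio.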 To be noted: fluorescence 635 nm, higher = more signal.
Assay [12] in a line: hepatitis C replication reporter changes, two-sided – Huh7 cells, luciferase reporter, HCV replication inhibitor project, primary screen (AID 1109).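 Note: huh7 hepatoma cells harbouring a luciferase neomycin HCV replicon reporter; luciferase luminescence as measure of HCV replicon replication; test concentration not given here.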 To be noted: Huh7 HCV replicon luciferase reporter, 48 h; higher = more signal. On the technique in general: A reporter such as luciferase makes a cellular process visible.
Assay [13] deals with Left-right determination factor 2 (Homo sapiens) (UniProt O00292). Briefly: small molecules binding LEFTY2 protein – biochemical, small-molecule microarray, 635 nm fluorescence scan, primary screen (AID 1110). The settings on record: higher = more signal.
For assay [14], the target named is Calmodulin-1 (Homo sapiens) (UniProt P0DP23). Briefly: small molecules binding calmodulin-1 with EGTA – biochemical, small-molecule microarray, Cy5-labelled CALM1, profiling panel (AID 1111).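 Note: labelled calmodulin applied in Tris saline Tween buffer holding calcium plus EGTA and DTT.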 The settings on record: Cy5-CALM1 binding fluorescence, higher = more signal.
Assay [15] has the same target. Briefly: small molecules binding Ca-loaded calmodulin-1 – biochemical, small-molecule microarray, Cy5-labelled CALM1, plus calcium, artefact control for SMM control-protein annotation, profiling panel (AID 1112).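 Note: score merges spot fluorescence with signal to noise from triplicate slides.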 The settings on record: Cy5-CALM1 binding fluorescence, higher = more signal.
Assay [16] in a line: probe aWnt5a binding to arrayed compounds – biochemical, biotinylated probe, 635/667 nm fluorescence, primary screen (AID 1113).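 Note: score merges 667 nm fluorescence intensity with signal-to-noise per printed feature.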 The settings on record: small-molecule microarray, higher = more signal.
The nature of assay [17]: probe aShh binding to arrayed compounds – biochemical, biotinylated probe, 635/667 nm fluorescence, primary screen (AID 1114).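 Note: probe is biotin-labelled aShh protein from a stem cell growth factor screen; measures binding of labelled protein to compounds printed on the slide; score merges feature fluorescence at 667 nm with signal-to-noise.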 The settings on record: small-molecule microarray, higher = more signal.
The nature of assay [18]: probe aNog binding to arrayed compounds – biochemical, biotinylated probe, 635/667 nm fluorescence, primary screen (AID 1115).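 Note: probe is biotinylated aNog protein used at 0.15 µg/mL for 1 h at 4 C; z-score combines 667 nm fluorescence of each spot with its signal to noise.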 To be noted: small-molecule microarray, higher = more signal.
In assay [19] the target is Torsin-1A-interacting protein 1 (Homo sapiens) (UniProt Q5JTV8). The assay can be described thus: compound microarray binding of lysate hLAP1 – cell lysate, small-molecule microarray, COS7 lysate, 635/667 nm fluorescence, primary screen (AID 1116). To be noted: 635 nm fluorescence, higher = more signal.
Assay [20] deals with Alpha-bungarotoxin (Bungarus multicinctus) (UniProt P60615). The assay can be described thus: compounds binding labelled alpha-BTX control protein – biochemical, small-molecule microarray, Alexa647 label, 635/667 nm fluorescence, artefact control for SMM control protein annotation, profiling panel (AID 1117). To be noted: alpha-BTX-A647 binding fluorescence, higher = more signal.
Sequence of Alpha-bungarotoxin (Bungarus multicinctus) (P60615 whole entry, looked up): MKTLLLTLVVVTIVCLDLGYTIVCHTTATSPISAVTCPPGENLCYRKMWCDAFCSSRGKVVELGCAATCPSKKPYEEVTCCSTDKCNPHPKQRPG

Sequence of Torsin-1A-interacting protein 1 (Homo sapiens) (Q5JTV8 whole entry, looked up): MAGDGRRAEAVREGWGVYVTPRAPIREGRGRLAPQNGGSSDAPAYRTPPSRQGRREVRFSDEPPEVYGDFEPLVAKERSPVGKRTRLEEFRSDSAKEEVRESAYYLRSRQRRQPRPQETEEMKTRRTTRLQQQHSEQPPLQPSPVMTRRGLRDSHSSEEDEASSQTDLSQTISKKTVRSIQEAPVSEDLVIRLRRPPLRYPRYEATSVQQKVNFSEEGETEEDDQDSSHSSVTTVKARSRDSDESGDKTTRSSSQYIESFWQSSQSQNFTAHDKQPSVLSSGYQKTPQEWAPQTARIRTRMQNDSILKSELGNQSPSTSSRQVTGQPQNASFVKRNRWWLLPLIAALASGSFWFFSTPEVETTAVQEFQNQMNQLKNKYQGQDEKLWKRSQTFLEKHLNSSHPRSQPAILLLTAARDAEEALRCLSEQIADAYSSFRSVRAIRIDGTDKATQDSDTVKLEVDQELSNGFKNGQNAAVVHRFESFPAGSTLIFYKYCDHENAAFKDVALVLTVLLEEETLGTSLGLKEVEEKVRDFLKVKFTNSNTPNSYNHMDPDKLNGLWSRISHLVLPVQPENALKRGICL
Sequence of Follistatin-related protein 3 (Homo sapiens) (O95633 whole entry, looked up): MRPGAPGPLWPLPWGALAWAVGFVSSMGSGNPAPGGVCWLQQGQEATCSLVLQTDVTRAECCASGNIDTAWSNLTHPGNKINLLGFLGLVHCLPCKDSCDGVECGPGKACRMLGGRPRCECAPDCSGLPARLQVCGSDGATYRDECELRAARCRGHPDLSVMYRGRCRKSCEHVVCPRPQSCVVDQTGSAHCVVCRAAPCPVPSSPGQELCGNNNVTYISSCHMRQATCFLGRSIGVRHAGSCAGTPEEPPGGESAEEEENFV
Sequence of Dickkopf-related protein 1 (Homo sapiens) (O94907 whole entry, looked up): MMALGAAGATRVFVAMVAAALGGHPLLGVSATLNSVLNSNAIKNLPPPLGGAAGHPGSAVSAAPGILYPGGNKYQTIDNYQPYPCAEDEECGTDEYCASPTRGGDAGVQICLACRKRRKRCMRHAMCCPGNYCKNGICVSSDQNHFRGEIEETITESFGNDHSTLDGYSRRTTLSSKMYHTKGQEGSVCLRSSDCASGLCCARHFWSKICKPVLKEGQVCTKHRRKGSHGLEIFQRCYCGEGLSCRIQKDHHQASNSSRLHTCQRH
Sequence of Epidermal growth factor receptor (Homo sapiens) (P00533 whole entry, looked up): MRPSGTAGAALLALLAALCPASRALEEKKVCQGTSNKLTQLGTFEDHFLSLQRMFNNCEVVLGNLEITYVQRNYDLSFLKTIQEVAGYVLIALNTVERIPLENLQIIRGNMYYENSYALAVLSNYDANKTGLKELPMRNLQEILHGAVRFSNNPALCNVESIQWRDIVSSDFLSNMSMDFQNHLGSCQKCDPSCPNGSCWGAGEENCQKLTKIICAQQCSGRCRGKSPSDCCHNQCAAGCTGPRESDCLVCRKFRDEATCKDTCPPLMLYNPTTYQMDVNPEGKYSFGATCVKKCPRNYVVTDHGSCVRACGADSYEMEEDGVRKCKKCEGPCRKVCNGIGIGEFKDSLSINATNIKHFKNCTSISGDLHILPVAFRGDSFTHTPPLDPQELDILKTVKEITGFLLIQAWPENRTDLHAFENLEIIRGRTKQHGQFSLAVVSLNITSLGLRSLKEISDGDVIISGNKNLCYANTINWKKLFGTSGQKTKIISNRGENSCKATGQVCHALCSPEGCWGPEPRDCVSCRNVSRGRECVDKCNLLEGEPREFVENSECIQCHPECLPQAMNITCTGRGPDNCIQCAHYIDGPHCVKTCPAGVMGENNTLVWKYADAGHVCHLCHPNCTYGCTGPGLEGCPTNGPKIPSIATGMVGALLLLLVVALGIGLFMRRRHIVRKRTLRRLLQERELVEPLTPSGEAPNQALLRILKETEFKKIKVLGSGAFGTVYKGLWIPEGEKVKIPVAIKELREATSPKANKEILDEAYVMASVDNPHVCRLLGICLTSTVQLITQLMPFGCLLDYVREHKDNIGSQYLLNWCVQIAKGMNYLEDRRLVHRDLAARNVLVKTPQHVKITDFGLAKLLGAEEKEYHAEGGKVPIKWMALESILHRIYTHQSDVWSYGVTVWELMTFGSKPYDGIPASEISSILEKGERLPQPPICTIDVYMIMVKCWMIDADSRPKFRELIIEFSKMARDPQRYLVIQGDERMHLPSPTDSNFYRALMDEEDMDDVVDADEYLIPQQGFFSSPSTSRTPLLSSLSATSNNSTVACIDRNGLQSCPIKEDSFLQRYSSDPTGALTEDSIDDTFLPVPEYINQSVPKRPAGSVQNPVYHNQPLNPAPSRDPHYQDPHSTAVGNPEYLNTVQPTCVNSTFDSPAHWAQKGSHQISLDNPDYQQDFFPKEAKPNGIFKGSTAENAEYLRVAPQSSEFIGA
Sequence of Fibroblast growth factor 10 (Homo sapiens) (O15520 whole entry, looked up): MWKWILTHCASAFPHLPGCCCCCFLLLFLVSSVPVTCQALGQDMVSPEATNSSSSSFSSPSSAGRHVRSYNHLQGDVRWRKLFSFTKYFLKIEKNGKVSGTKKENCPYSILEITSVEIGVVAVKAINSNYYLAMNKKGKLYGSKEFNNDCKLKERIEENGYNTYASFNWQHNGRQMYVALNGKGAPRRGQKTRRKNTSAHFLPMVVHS
Sequence of Left-right determination factor 2 (Homo sapiens) (O00292 whole entry, looked up): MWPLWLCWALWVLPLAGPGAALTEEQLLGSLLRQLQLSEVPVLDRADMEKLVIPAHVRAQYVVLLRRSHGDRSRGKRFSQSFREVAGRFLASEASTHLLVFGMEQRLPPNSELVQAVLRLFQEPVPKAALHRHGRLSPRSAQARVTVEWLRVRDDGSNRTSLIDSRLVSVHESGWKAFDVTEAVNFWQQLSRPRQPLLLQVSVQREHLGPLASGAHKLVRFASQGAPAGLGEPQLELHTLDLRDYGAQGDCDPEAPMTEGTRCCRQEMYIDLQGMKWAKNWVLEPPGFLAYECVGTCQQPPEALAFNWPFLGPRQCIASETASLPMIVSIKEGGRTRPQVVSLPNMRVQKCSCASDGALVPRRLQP

Consider `CCN1C(=O)[C@H]2[C@H]3[C@H](O)[C@H](O)CC(=NOC(C)CN4CCCCc5nc(C)c(C)cc54)[C@@H]3CC[C@H]2C1=O` (stereo not given in full), for which the composite z-score in assay [1] was 0.438; in [2], -0.206; in assay [3], -0.667; in assay [5], 0.471; in assay [6], 0.606; in assay [7], 0.78. Also, the composite z-score in assay [8] was 0.756; in assay [9], 0.78; in [10], 0.834; in assay [11], -0.504; in [13], 0.905; in assay [14], -2.14. Besides, the composite z-score in [15] is -1.31; in [16] it was -0.184; in [17], 0.0796; in [18], -0.0489; in assay [19], -0.401; in assay [20], -0.294. The z-score in [4] is 0.279 (inactive); in assay [12], -1.17.

Regarding `C=CCC(OC(C)=O)[C@@H]1[C@@H](N(Cc2cc3ccccc3o2)C(=O)Cc2ccc(F)cc2)c2cc(OCCCO)ccc2N1C(=O)Cc1ccc(OC)cc1` (stereo not given in full), the composite z-score in assay [1] was -0.144; in assay [2], -0.361; in assay [3] it was 0.102; in assay [5], 0.0509; in assay [6], -1.17; in assay [7], -0.239. Besides, the composite z-score in [8] is -0.0882; in assay [9], -0.191; in assay [10], 0.772; in assay [11] it was -1.07; in [13] it was -0.0691; in assay [14], -0.481. Moreover, the composite z-score was -0.435 in assay [15]; -0.236 in [16]; 0.14 in assay [17]; 0.0234 in [18]; 0.158 in assay [19]; 0.286 in assay [20]. The z-score is -0.844 (inactive) in [4] and -1.14 in [12].

With `CCOC(=O)CCN1C(=O)[C@H]2[C@H]3[C@H](O)C=CC(=O)[C@@H]3CC[C@H]2C1=O`, the composite z-score was 0.0705 in assay [1]; -0.222 in [2]; -0.437 in assay [3]; 0.605 in assay [5]; 0.323 in assay [6]; 0.678 in assay [7]. Further, the composite z-score is 0.518 in assay [8]; 0.541 in assay [9]; -0.0901 in assay [10]; -0.219 in assay [11]; 0.61 in assay [13]; -0.0738 in assay [14]. Also, the composite z-score is -0.583 in [15]; -0.202 in [16]; -0.262 in assay [17]; -0.147 in assay [18]; 0.174 in assay [19]; 0.335 in [20]. For the same compound, the figures for the z-score in assay [4] and in assay [12] were -0.173 (inactive) and 0.158, respectively.

`COc1ccc(O[C@H]2C=C[C@@H](c3ccccc3)O[C@@H]2COC(=O)CCC(C)=NO[C@@H](C)c2cc(-c3c(C)cc(C)cc3C)no2)cc1`: the composite z-score in [1] was -0.0775; in assay [2], -0.344; in assay [3], 0.268; in assay [5], -1.05; in assay [6] it was -2.04; in assay [7], -0.747. The composite z-score in assay [8] is -1.39; in assay [9], -0.872; in assay [10], 0.934; in [11], -1.13; in assay [13], -0.965; in assay [14], -0.977. Besides, the composite z-score is -0.55 in assay [15]; -0.194 in assay [16]; 0.255 in assay [17]; -0.0207 in assay [18]; -1.16 in [19]; -0.707 in assay [20]. The z-score in assay [4] is -0.398 (inactive); in assay [12], -1.15.

As to `[N-]=[N+]=NCc1ccccc1[C@@H]1OC(c2ccc(OCCCO)cc2)=N[C@]1(Cc1ccccc1)C(=O)N1CCOCC1`, the composite z-score in assay [1] came out at 1.57; in assay [2], 1.2; in assay [3], 0.798; in [5], 1; in assay [6] it was 1.29; in assay [7], 0.0588. For the same compound, the composite z-score was found to be 0.589 in [8]; 0.315 in assay [9]; 0.182 in assay [10]; 0.0452 in assay [11]; 0.343 in assay [13]; 1.93 in [14]. The composite z-score came out at 1.05 in [15]; 0.141 in assay [16]; 0.26 in assay [17]; 1.9 in [18]; 3.31 in [19]; 1.62 in assay [20]. Also, the figures for the z-score in [4] and in [12] were -0.962 (inactive) and -2.03, respectively.

For the origin of these results see PubChem BioAssay.
